# KB-3-1 tox: KB-3-1 parental cell cytotoxicity; KB-3-1 viability, CellTiter-Glo ATP luminescence, 72 h; Potency, µM (top dose mostly 46.1 µM), actives largely listed as cytotoxic; 1.4% of 400,000 active; AID 1347075; also: % is scaled to controls: 0 for no effect and ±100 for the full control effect; nearly all actives have a fitted effect of over 60% in size
#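 Here the drug-naive KB-3-1 line serves as comparator for MDR sub-line selectivity; cells received compound titrations, 72 h at 37 °C, then CellTiter-Glo readout.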
# KB-V1 cytotox: KB-V1 MDR subline cytotoxicity; 3.4% of 400,000 active; Potency, µM (doses to about 46.1 µM), actives largely listed as cytotoxic; AID 1347076; KB-V1 MDR cells viability, CellTiter-Glo, 72 h; also: % is scaled to controls: 0 for no effect and ±100 for the full control effect; nearly all actives have a fitted effect of over 60% in size
#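 KB-V1 cells (P-gp-expressing MDR subline of KB-3-1) in phenol-red-free DMEM with 10% FBS were exposed to library compounds over a concentration series for 72 h at 37 degrees C. Viability read by CellTiter-Glo luminescence; concentration-effect curves fitted after normalization.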
# SW480 rereplic: induces DNA re-replication in SW480 colon adenocarcinoma cells; SW480 DNA re-replication, Hoechst DNA content imaging, 48 h; Potency, µM (highest dose often 46.1 µM), without a hit: at the highest dose re-replication activation, most hits filed as activators; 1.8% of 340,000 active; also: % of control where 0% means no effect; nearly all actives have a fitted effect of over 55% in size
#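 Quantitative HTS format with DMSO vehicle controls; 48 hr drug incubation at 37 C, then 40 min Hoechst staining and scanning imager measurement at 405 nm excitation.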
# HT1080 IDH1KD tx: HT-1080 IDH1 knockdown cell toxicity (counter line). AID 686971. 2% of 360,000 active. HT-1080 IDH1 knockdown viability, ATP luminescence, 48 h. Potency, µM (titrated, usually from 46.1 µM), inactives show at the highest dose activity, negative = toxicity, hits mostly cytotoxic;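 also: 0% = DMSO wells and -100% = cell-free medium wells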
#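 CellTiter-Glo luminescence after 48 h compound exposure at 37 degrees C of IDH1-knockdown HT-1080 cells in 5% FBS RPMI. %Activity scaled between DMSO wells and cell-free media wells, with curves fitted and assigned curve classes.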
# HT1080NT lethal: kills 2HG-producing HT-1080-NT fibrosarcoma cells. Potency, µM (top dose mostly 46.1 µM), for inactives: at the top dose activity, negative = less viability, hits mostly cytotoxic. HT-1080-NT fibrosarcoma viability, CellTiter-Glo ATP luminescence, 48 h. 1.6% of 360,000 active;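 also: NT is the 2HG producing partner of a matched IDH1 knockdown line; 0% = DMSO-treated cells and -100% = media-only wells without cells; nearly all actives have a fitted effect of over 55% in size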
#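 Luminescent CellTiter-Glo readout after 48 hours of compound exposure at 37 degrees C defined viability of HT-1080-NT cells. Activity was normalized to DMSO wells and cell-free media wells; concentration-response curves were fitted and assigned curve classes.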
# MCF10A rereplic: inducers of DNA re-replication in MCF 10A breast cells; AID 624296; MCF 10A DNA re-replication, Hoechst nuclear intensity, 48 h; 2.9% of 350,000 active; Potency, µM (highest dose often 46.1 µM), inactives show at the highest dose activity, positive = re-replication, most hits filed as activators; also: % of control where 0% means no effect; nearly all actives have a fitted effect of over 50% in size
# * marks the source's active call; other numbers are inactive results; i = inactive; ? = inconclusive; nt = not tested or not shown; [ ] = remark or other dose. Sampled rows, rich in hits. Any-hit rate of the full collection: about 8%. Calls follow the shape of the dose curve; as a rule, active = well fitted curve in the direction sought with a large enough effect; inconclusive = small, poorly fitted or top-dose-only effect, or another doubt; inactive = no such curve, though single readings can be large; an effect the other way counts as inactive or inconclusive. Potency is read from the fitted curve at half-maximal effect.
SMILES,KB-3-1 tox,KB-V1 cytotox,SW480 rereplic,HT1080 IDH1KD tx,HT1080NT lethal,MCF10A rereplic
O=C1C(=O)N(CCS(=O)(=O)c2ccccc2)c2ccc(Cl)cc21,16µM*,i,?,?,?,?
FC(F)(F)c1cccc(N2CCN(C(=S)NC3CCCCC3)CC2)c1,?,21µM*,nt,?,-27%,13%
O=C(COc1ccc(Oc2ccccc2)cc1)NCc1cn2ccccc2n1,15µM*,?,?,3.3µM*,2.6µM*,15µM*
CCN(c1ncnc2c1cnn2-c1cc(Cl)ccc1C)C1CCCCC1,?,i,nt,nt,nt,nt
CCOC(=O)c1cc(-c2ccccc2)n(CCCC(=O)Nc2cccc(Cl)c2C)c1C,i,i,nt,nt,nt,nt
Cc1ccc(-c2csc(NC(=O)c3ccc(-c4ccccc4)cc3)n2)o1,?,15µM*,12%,-22%,0%,?
Cc1c(CCCl)c(Cl)n2c(nc3ccccc32)c1C#N,2.1µM*,1.6µM*,?,2.3µM*,2.6µM*,2.9µM*
Cc1cc(-c2ccc(S(=O)(=O)Nc3cccc(C(F)(F)F)c3)s2)on1,i,i,nt,nt,nt,nt
COc1cccc(/C=N/n2c(-c3cc(C)[nH]n3)n[nH]c2=S)c1OC,i,i,-4%,-2%,2%,-1%
CCCCCCCCn1c2c(c(=N)c3ccccc31)CCC2,3.3µM*,i,3%,9.2µM*,23µM*,?
CCN(CC)CC(O)Cn1c(C)c(-c2ccccc2)c2cc([N+](=O)[O-])ccc21 (centres undefined),?,i,?,?,21µM*,?
COc1ccc(CN(C(=O)CSc2nnc(-c3ccc(F)cc3)o2)c2ccc(F)cc2)cc1,i,21µM*,0%,-7%,1%,1%
CCN(CC)c1ccc(/C=C2/SC(=O)N(C(C)C)C2=O)o1,?,i,5.2µM*,?,13µM*,?
Cc1nc2nncn2c(NCc2ccc(Cl)cc2)c1C,2.6µM*,i,nt,nt,nt,nt
CCCN(Cc1cccs1)C(=O)Nc1ccc(F)c(Cl)c1,i,i,nt,nt,nt,nt
CN(C)CCCNC1=CC(=O)CC(c2ccccc2)C1 (centres undefined),i,i,-9%,16%,3%,-6%
O=C(COc1cccc2c1CCN(Cc1ccc(Br)cc1)C2=O)N1CCOCC1,?,4.1µM*,-2%,-2%,-14%,17%
CC(=O)N1CCCc2cc(S(=O)(=O)NCc3ccc(OC(C)C)cc3)ccc21,i,i,nt,nt,nt,nt
CN(C)c1cc(F)c(C=O)cc1F,i,i,nt,nt,nt,nt
CCCCCCCCCC[n+]1ccc(/C=C/c2c[nH]c3ccccc23)cc1,5.2µM*,?,nt,nt,nt,nt
Oc1ccccc1C(=S)N1CCN(c2cccc(Cl)c2)CC1,i,i,-1%,-18%,-12%,7%
Cc1ccccc1CN1C(=O)c2ccccc2S(=O)c2ccc(C(=O)NCc3ccc4c(c3)OCO4)cc21 (centres undefined),i,i,nt,nt,nt,nt
c1ccc(-c2nc(NCC3CC3)nc3ccsc23)cc1,i,i,nt,4%,13%,nt
O=S1(=O)N=C(Oc2ccccc2C(F)(F)F)c2ccccc21,i,?,nt,nt,nt,nt
CCOC(=O)c1sc2nc(C)nc(N3CCCCC3C)c2c1C (centres undefined),i,i,4%,-28%,-20%,18µM*
SMILES,KB-3-1 tox,KB-V1 cytotox,SW480 rereplic,HT1080 IDH1KD tx,HT1080NT lethal,MCF10A rereplic
CCc1ccc(OCC(=O)N/N=C(\C)c2ccc(OC(F)F)cc2)cc1,i,i,-1%,-1%,21%,-1%
COc1ccc(C(=O)c2ccc(OC)c(OC)c2)cc1OC,i,i,6%,-7%,0%,12%
CCOc1ccc(NC(=O)Cc2ccc(NC(=O)N3CCCCc4ccccc43)cc2)cc1,i,i,nt,nt,nt,nt
CN(Cc1cc(Br)cc(Br)c1N)C1CCCCC1,nt,nt,?,nt,nt,27µM*
Cc1cc(NC(=O)c2cncc(Br)c2)ccc1NC(=O)c1cc2ccccc2o1,?,?,?,-14%,-6%,2.9µM*
COc1ccc(OC)c(NC(=O)c2cnc(Nc3ccccc3OC)c3ccccc23)c1,7.3µM*,6.5µM*,3.3µM*,?,?,24%
C/C(=N\NC(=O)C(=O)Nc1cccc(Cl)c1C)c1ccncc1,i,21µM*,-5%,?,12%,-1%
COc1ccccc1CNC(=O)C(=O)NCC(c1cccnc1)N1CCN(c2ccccc2)CC1 (centres undefined),i,i,nt,nt,nt,nt
c1ccc(C2C3=C(Nc4ncnn42)c2ccccc2CCC3)cc1 (centres undefined),i,18µM*,-11%,-26%,-4%,?
CCCN1CNc2c(c(=O)[nH]c(=S)n2CCc2ccc(Cl)cc2)C1,nt,nt,nt,0%,-7%,nt
CCCCCNC(=O)C(c1ccc(C#N)cc1)n1c(=O)c(-c2ccco2)nc2ccccc21 (centres undefined),i,i,nt,-8%,-10%,nt
COC1=C(Nc2ccc(OC)cc2)C(=O)c2ccccc2C1=O,i,?,23µM*,-15%,-6%,?
CN1CCN(C(=S)SCC(=O)Nc2nc(-c3ccccc3)c(-c3ccccc3)o2)CC1,?,21µM*,-108%,0%,-19%,12µM*
Cc1ccc(S(=O)(=O)CCC(=O)Nc2cccc(S(=O)(=O)N3CCCCCC3)c2)cc1,?,9.2µM*,5%,7%,3%,16%
C=C1C=C(C)n2ncc(C(=O)Nc3ccc(F)cc3F)c2N1,i,i,nt,nt,nt,nt
COC(=O)C1=C(C)Nc2sc(C(N)=O)c(N)c2C1c1ccncc1 (centres undefined),i,i,23µM*,?,-26%,?
NC(=O)c1cc(S(=O)(=O)NCC2CCC(C(=O)Nc3ccc(Cl)cc3)CC2)cs1 (centres undefined),i,i,nt,nt,nt,nt
Cc1cc2n(n1)CCC(=O)N2Cc1ccc(C(=O)Nc2ccc(Br)c(C)c2)cc1,?,i,nt,nt,nt,nt
Cc1ccc(N(CC(=O)Nc2ccccc2-c2ccccc2)S(=O)(=O)c2ccccc2)cc1,i,23µM*,2%,2%[9.24 µM],-23%,?
COc1ccc(C(OCC(O)CNC(C)c2ccccc2)c2ccc(OC)cc2)cc1 (centres undefined),i,?,?,21µM*,?,?
CCc1cnc2c(c1SCC(=O)Nc1ccc(Cl)cc1)c(=O)n(C)c(=O)n2C,i,i,nt,nt,nt,nt
